Compound activity as filed in PubChem.
In the library only some 5.7% were active in any assay of this set; here they are far more common.
DRD3 antagonist = qHTS of D3 Dopamine Receptor Antagonist: qHTS; 360,000 compounds, 2.5% hits; D(3) dopamine receptor (Homo sapiens), P35462; max response, negative = inhibition, %; AID 652054, 2013; D3R cells, DiscoveRx beta-arrestin luminescence, antagonist mode; stronger effect = lower value; in the data active means max response below about -50%; inconclusive means no clear call, values can overlap the other calls; further: on the % scale 0 is the no-effect control and ±100 the full control effect
Target sequence (P35462 whole entry, looked up): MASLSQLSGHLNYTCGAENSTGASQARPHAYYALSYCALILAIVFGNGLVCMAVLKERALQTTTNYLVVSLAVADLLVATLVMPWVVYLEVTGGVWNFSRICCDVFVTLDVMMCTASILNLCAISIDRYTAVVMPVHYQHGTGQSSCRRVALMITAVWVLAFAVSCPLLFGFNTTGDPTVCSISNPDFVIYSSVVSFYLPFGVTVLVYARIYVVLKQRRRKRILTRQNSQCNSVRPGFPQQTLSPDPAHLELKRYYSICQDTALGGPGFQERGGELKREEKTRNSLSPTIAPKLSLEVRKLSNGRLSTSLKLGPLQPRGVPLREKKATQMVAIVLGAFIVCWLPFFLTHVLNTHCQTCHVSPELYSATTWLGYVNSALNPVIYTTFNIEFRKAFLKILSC
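Cells plated overnight at 1500 cells/well, then exposed to library compounds with dopamine controls for 90 minutes at 37 degrees C. DiscoveRx reagent added for 30–60 minutes at room temperature; luminescence read, quantitative HTS format.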
D3 ag = qHTS of D3 Dopamine Receptor Agonist: qHTS | D(3) dopamine receptor (Homo sapiens), P35462 | D3R DiscoveRx beta-arrestin cells, luminescence, 90 min | max activation, % | 410,000 compounds, 0.58% hits | AID 652048, 2013; in the data active means max activation above about 30%; further: 0% is about no effect
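Agonist mode: compounds and dopamine controls were applied to plated cells for 90 min at 37 degrees C after an overnight attachment at 1500 cells/well. Luminescent read-out followed 30 - 60 minutes at room temperature with DiscoveRx detection reagent.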
GLP-1R agonist = qHTS of GLP-1 Receptor Agonists | 380,000 compounds, 0.007% hits | HEK293 GLP-1R CRE-luciferase, luminescence, 4-6 h; cells express a hypersensitive GLP-1R form | Potency, µM (highest dose often 45.6 µM), inactives show at the top dose activation, usual class: activators; further: potency means the concentration at half of the fitted maximal effect; % of control where 0% means no effect
GLP1R cytotox = qHTS of GLP-1 Receptor Inverse Agonists: Cytotox Screen. HEK293 cAMP-luciferase reporter cells, luminescence, 24 h. Potency, µM (highest dose often 38.3 µM), for the others: top-dose activity change, negative = inhibition, most hits filed as inhibitors. 410,000 compounds, 0.13% hits. AID 624418, 2012;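 further: loss of luciferase light is scored as toxicity; potency means the concentration at half of the fitted maximal effect; on the % scale 0 is the no-effect control and ±100 the full control effect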
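Luminescence readout: signal drop marks cytotoxicity. Plated cells grew 12 h at 37 °C, 5% CO2, received 23 nL compound for 24 h, then got luciferase reagent, read after 12 min at RT.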
GLP1R inv ag = qHTS of GLP-1 Receptor Inverse Agonists (Inhibition Mode); AID 624417, 2012; HEK293 GLP-1R CRE-luciferase, luminescence, 24 h; GLP-1R form is constitutively active; 410,000 compounds, 1.6% hits; Potency, µM (series often up to 38.3 µM), for inactives: at the highest dose activity change, negative = inhibition, hits mostly inhibitors; Glucagon-like peptide 1 receptor (Homo sapiens), P43220; further: potency means the concentration at half of the fitted maximal effect; on the % scale 0 is the no-effect control and ±100 the full control effect; nearly all actives have a fitted effect of over 55% in size
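HEK293 cells stably co-expressing a cAMP-responsive luciferase reporter and constitutively active GLP-1R were seeded, incubated 12 h, then exposed to compounds for 24 h at 37 C. Luminescence was read 12 min after detection reagent; inverse agonists lower signal.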
ClpP mod = qHTS Assay for Activators of ClpP; ATP-dependent Clp protease proteolytic subunit (Bacillus subtilis (strain 168)), P80244; purified B. subtilis ClpP, FRET peptide cleavage, 20 min; Potency, µM (series often up to 57.5 µM), for inactives: top-dose activity change, negative = active; 340,000 compounds, 1.9% hits; AID 651965, 2013; active means well fitted falling curve with a large enough effect; inconclusive means small, poorly fitted or top-dose-only effect; inactive means no such curve, though single readings can be large or run the other way; further: potency means the concentration at half of the fitted maximal effect; the source files actives as falling curves though it sought activators and does not explain the sign; nearly all actives have a fitted effect of over 65% in size
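ClpP 10 microg/mL final, pH 8 Tris/KCl buffer with BSA, glycerol, Tween-20; compound pinned in; FRET-FV substrate; RT 20 min; Ex320/Em430; ΔFRET vs ADEP 5.8 microM, DMSO, no enzyme.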
An asterisk follows results filed as active; ? = inconclusive; nt = not tested or not shown; [ ] = another dose, or the depositor's remark. Unless noted, the call rests on the fitted dose curve; in most records, active means well fitted curve in the direction sought with a large enough effect; inconclusive means small, poorly fitted or top-dose-only effect, or another doubt; inactive means no such curve, though single readings can be large; an effect the other way counts as inactive or inconclusive.

SMILES	DRD3 antagonist	D3 ag	GLP-1R agonist	GLP1R cytotox	GLP1R inv ag	ClpP mod
O=C(Nc1ccc(Nc2ccccc2)cc1)c1ccc(Cl)cc1Cl	-12	12	12%	-25%	8.9µM*	nt
CC1(C(=O)O)CCCN1C(=O)c1cccc(C(F)(F)F)c1 (stereo not given)	3	-9	2%	-1%	16%	-4%
CC(=O)c1cccc(NC(=O)c2ccc(NC(=O)CC3SC(N4CCCCC4)=NC3=O)cc2)c1 (stereo not given)	17	5	-2%	11%	12%	22µM*
Brc1ccc[n+](CCC2CCCCC2)c1	nt	nt	nt	nt	nt	0%
Cn1ncc2c(Nc3cccc(F)c3)ncnc21	nt	0	nt	20%	14%	-6%
COc1ccc(OC)c(CCNC(=O)c2cc3c(-c4ccccc4F)nn(C)c3s2)c1	nt	16	0%	-16%	?	?
COC(=O)c1[nH]c2cccc(OC)c2c1NC(=O)CCN1CCN(c2ccccc2OC)CC1	-90*	-46	-4%	-16%	?	?
CCCCCn1c(=N)c(S(=O)(=O)c2ccccc2)cc2c(=O)n3ccccc3nc21	nt	-5	11%	-10%	8%	-4%
O=S(=O)(c1ccc(Cl)cc1)N1CCN(C(=S)Nc2ccc(F)c(Cl)c2)CC1	-21	-10	-6%	-17%	8.9µM*	-1%
Cc1nc2c([nH]c3ccc(Br)cc32)s1	-101*	1	-1%	-19%	-3%	0%
Cc1ccc(C)c(N2CCN(C(=O)CCCN3C(=S)NC(C)(C)CC3C)CC2)c1 (stereo not given)	2	-7	7%	?	11µM*	?
COCCNC(=O)c1cnn2c(C(F)F)cc(-c3ccccc3)nc12	1	1	18%	0%	5%	nt
O=C(/C=C/c1ccc(OCCCF)cc1)NCc1ccc(Cl)cc1	-70*	4	5%	-22%	0%	2%
Nc1nc(Nc2ccccc2)nc2ccccc12	-2	-4	-17%	15%	?	-4%
CC(C)(C)n1nnnc1C(c1ccc(C(F)(F)F)cc1)N(Cc1ccccc1)Cc1ccco1 (stereo not given)	15	4	-8%	4%	5.6µM*	-1%
Cc1cc(C(=O)N2CCCC(N3CCN(c4ccccc4C)CC3)C2)no1 (stereo not given)	-5	4	-1%	-11%	-21%	0%
Cn1cccc1C(=O)NC(=O)COC(=O)CC12CC3CC(CC(C3)C1)C2	14	0	-6%	7%	-14%	1%
Nc1c(Br)cc(C=O)cc1Br	nt	nt	nt	nt	nt	-3%
CNc1ncnc2c1ncn2[C@H]1CN(Cc2cccc3ccccc23)C[C@@H](CO)O1	25	111*	-7%	-10%	5%	-1%
CCn1cc(C(=O)Nc2ccc(OC)c(S(=O)(=O)N3CCCCC3)c2)c(=O)c2ccc(C)nc21	-8	-17	0%	14%	9%	32µM*
COc1ccc(S(=O)(=O)c2cc3cc(C(C)(C)C)cc(O)c3oc2=O)cc1	nt	0	nt	21%	?	-1%
CCOC(=O)c1c(NC(=O)CSc2ccccc2C(=O)O)sc(C)c1C	-4	-7	2%	-4%[0.307 µM]	0%[0.307 µM]	16µM*
COc1cc2c(cc1OC)C1C/C(=N\O)C(CC(C)C)CN1CC2 (stereo not given)	-58*	-20	-1%	-15%	-27%	3%
Cc1ccc(C(=O)Nc2cc(C(C)C)c(O)c(C(C)C)c2)cc1	-14	0	-12%	3%	4.5µM*	-2%
O=S(=O)(Nc1cccc(-c2cn3cccnc3n2)c1)c1ccccc1	0	0	7%	5%	13%	36%
Cc1ccc(C(=O)CSc2n[nH]c(-c3ccco3)n2)cc1C	-19	-4	3%	0%	16%	-1%
CCS(=O)(=O)N1CCN(CC2CC3C=CC2C3)CC1 (stereo not given)	-72*	-7	2%	5%	-2%	1%
